PubChem BioAssay AID504773 (Broad Institute, 2011)
Potency and affinity values are given separately. Unmarked numbers belong to inactive results.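 Rule for the calls: active = polarization signal falls with dose and the fitted half-maximal concentration is at or below ten times the sample's top valid dose; inconclusive = flat curve at 30 to 70% inhibition, or poor fit; inactive = signal rises, flat within 30%, or potency beyond limit.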

Biological target: Golgi-associated PDZ and coiled-coil motif-containing protein (Homo sapiens) (UniProt Q9HD26)
Experiment: potency against CAL PDZ-peptide interaction – biochemical, fluorescence polarization, Cerulean-tagged CAL PDZ, cherry-picks, dose response (AID 504773);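 note: 0% = DMSO neutral wells and -100% = excess unlabeled competitor peptide wells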
Settings: CAL PDZ-peptide binding, 1 h; series mostly up to 50 µM; activity change, negative = inhibition: at the top concentration

| Compound | activity change, negative = inhibition |
| --- | --- |
| O=C(COC(=O)c1cccnc1Cl)Nc1ccc2c(c1)OCO2 | 2.18% |
| CN(C)C1(CNC(=O)C2CCC(=O)N(CCc3ccc(Cl)cc3)C2)CCCCC1 (stereo unspecified) | 7.75% |
| O=C(NC1CCCN(Cc2ccc(Cl)cc2)C1)c1cccc(N2CCCC2=O)c1 (stereo unspecified) | 9.36% |
| CC1CCN(c2nc3c(c(=O)n(C)c(=O)n3C)n2CCSc2nc3ccccc3s2)CC1 | -1.96% |
| CCCCNC(=O)c1ccc(-n2c(=S)[nH]c3ccccc3c2=O)cc1 | -57.6% |
| COc1ccc(S(=O)(=O)N2CC(=O)Nc3ccccc32)cc1F | 13.2% |
| COc1cccc(-c2cccc(NC(=O)C3CCN(Cc4ccc(CO)o4)CC3)c2)c1 | -61.6% |
| O=C(NCc1cccnc1)/C(=C/c1ccc(-c2cccc(C(F)(F)F)c2)o1)NC(=O)c1ccccc1 | 8.73% |
| COC(=O)CN1C(=O)N/C(=C/c2cc(Cl)c(OC)c(OC)c2)C1=O | -0.528% |
| O=C(Nc1cccc(F)c1)c1ccco1 | 20.3% |
| O=C(NCc1ccccn1)Nc1ccc(F)c(Cl)c1 | -8.08% |
| CNC(=O)c1nnn(Cc2ccccc2)c1NC(C)=O | 3.9% |
| CC(O)CNCCCOc1cccc(Oc2ccccc2)c1 (stereo unspecified) | 40.7% |
| CC12CCC(C(=O)N(CCCN3CCN(Cc4ccccc4)CC3)C1=O)C2(C)C (stereo unspecified) | -37.3% |
| CN(C)c1ccc(C(=O)OCC(=O)NC2CCCCCC2)cc1 | 9.33% |
| C=CCNC(=O)CC1Nc2c3ccccc3nc(=S)n2C1=O (stereo unspecified) | 12.5% |
| O=[N+]([O-])c1ccc(N/N=C/c2cccnc2)cc1 | 2.25% |
| Cc1cc(C(=O)CN2CCCC2)c(C)n1-c1ccc(Cl)cc1 | -32% |

| Compound | activity change, negative = inhibition |
| --- | --- |
| Cc1cc(SCC(=O)OCC(=O)c2c(N)n(C)c(=O)n(C)c2=O)c(C)cc1Br | -4.31% |
| CC1CCCCC1NCC(=O)NCc1ccc(F)cc1 (stereo unspecified) | -33.3% |
| O=C(CN(Cc1ccccc1)S(=O)(=O)c1ccc(F)cc1)NCCC1=CCCCC1 | 28.8% |
| N=c1c(S(=O)(=O)c2ccc(Cl)cc2)cc2c(=O)n3ccccc3nc2n1C1CCCCC1 | 19.1% |
| COc1ccc(CN(C)C(C)C(=O)NC2CCCc3ccccc32)cc1 (stereo unspecified) | -18.4% |
| COc1ccccc1Oc1coc2cc(OC(=O)N3CCOCC3)ccc2c1=O | 1.18% |
| S=C(NCCc1ccccc1)N1CCn2cccc2C1c1cccnc1 (stereo unspecified) | 22.3% |
| O=C1OC2(CCCCC2)OC(=O)C1=CNc1nc2ccccc2s1 | 6.24% |
| CN(C)/N=C1\CCS(=O)(=O)c2sccc21 | 20.3% |
| CCCCN(CCCC)CCNC(=O)c1ccc2nc(-c3ccccc3NC(C)=O)c(=O)[nH]c2c1 | 24.7% |
| CCN(CC)CCC(=O)N1c2ccccc2CCc2ccc(NC(=O)OC(C)C)cc21 | -39.9% |
| CC(CCCC(C)(C)O)NC(=O)c1ccc(OC2CCN(C(=O)C3CC3)CC2)cc1 (stereo unspecified) | 7.11% |
| O=C(Nc1nc2ccccc2[nH]1)c1cc2ccccc2o1 | 4.01% |
| CCOc1c(Cl)cc(CNc2nnnn2C)cc1OC | 0.869% |
| CC(C)Oc1ccc(C(=O)Nc2ccc(S(=O)(=O)N3CCN(C)CC3)cc2)cc1 | 28.6% |
| C=CCn1c(NC(=O)c2ccco2)nc2ccccc21 | -32.2% |
| COc1ccc(NC(=O)c2ccc3c(c2)NC(=O)CO3)cc1OC | -10.7% |
| Cc1ccc2nc(CSc3nnc(-c4ccncc4)n3C)cc(=O)n2c1 | 15.4% |
